PubChem BioAssay AID1745853 (National Center for Advancing Translational Sciences (NCATS), 2022)
Screen size: about 25,000 compounds; about 970 (3.9%) were called active. Inconclusive results (about 8%) are left out. The rule behind the calls is not given here. The entries come from a sample that favours actives as a whole.

Assays:
Experiment in all cases: Primary Screen for Target Class Profiling of Small Molecule Inhibitors of Methyltransferases
[1] = molecular target: Catechol O-methyltransferase (Homo sapiens) (UniProt P21964); conditions: purified enzyme, MTase-Glo SAH luminescence; activity change, negative = inhibition: at 40 µM, stronger effect = lower value; outcome: 40 uM
Chain of Catechol O-methyltransferase (Homo sapiens) (P21964 whole entry, looked up): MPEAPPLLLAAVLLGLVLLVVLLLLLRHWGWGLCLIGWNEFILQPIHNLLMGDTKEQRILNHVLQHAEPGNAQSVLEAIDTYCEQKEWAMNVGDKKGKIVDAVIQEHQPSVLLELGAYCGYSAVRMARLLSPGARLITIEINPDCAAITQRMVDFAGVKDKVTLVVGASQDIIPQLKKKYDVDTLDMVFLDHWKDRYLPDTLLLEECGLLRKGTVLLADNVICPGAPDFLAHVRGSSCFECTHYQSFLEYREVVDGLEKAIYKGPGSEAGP
Text: (§1) PI: Matthew D. Hall Ph.D. and Quinlin M. Hanson Ph.D.
(§2) National Center for Advancing Translational Sciences (NCATS)
(§3) National Institute of Health (NIH), Rockville, MD
(§4) Target class profiling (TCP) is a chemical biology approach amenable to investigating understudied biological targets. TCP is achieved by developing a generalizable assay platform and applying it to screen a curated set of compound libraries against representative members of a target class. Small molecule methyltransferases (SMMTase) are a subclass of methyltransferase that act on metabolites to modulate signaling pathways, metabolize xenobiotics, or balance the available methyl pool. We screened four curated libraries totaling 27,574 unique compounds against the SMMTases nicotinamide N-methyltransferase (NNMT), phenylethanolamine N-methyltransferase (PNMT), histamine N-methyltransferase (HNMT), glycine N-methyltransferase (GNMT), catechol O-methyltransferase (COMT), and guanidinoacetate N-methyltransferase (GAMT). The data generated by this TCP can be leveraged for informed tool molecule development. For example, in the associated publication we identified a chemotype of HNMT-selective inhibitors. Additionally, we identified a putative SMMTase-selective inhibitor with potential as a tool molecule for studying broader methyltransferase biology.
(§5) High-through put screening assays were developed at the National Center for Advancing Translational Science (NCATS) for the enzymes NNMT, PNMT, HNMT, GNMT, COMT, and GAMT. Enzymatic activity was measured as a function of SAM cofactor conversion using the MTase Glo kit (Promega) for all enzymes. All assays were performed in 1536-well format with substrates and SAM concentrations at KM values. Enzyme concentration and assay timing were optimized for 10-20% SAM conversion. Initial screening of 27,574 compounds was done as single-point assays using the highest compound concentration (40 uM). […] These compounds were replated in 11-point dose response and assayed against NNMT, PNMT, HNMT, GNMT, COMT, GAMT, and a counter-assay. The IC50 and efficacy (maximal response) values were determined for each dose-response curve. These values are also accounted for in the area under the curve (AUC) values.
(§6) PROTOCOL TABLE (as described by Inglese J, Shamu CE and Guy RK. 2007)
(§7) SEQUENCE No. (e.g., 1, 2, 3, etc.); […] (e.g., Cells, Incubation, Reagent, etc.); VALUE; DESCRIPTION.
(§8) 1; Reagent; 2 uL; SMMTase Enzyme (2x) in reaction buffer, columns 1- 48.
(§9) 2; Reagent; 1 uL; SAM (4x) in reaction buffer, columns 1-48.
(§10) 3; Controls; 23 nL; DMSO in column 4; sinefungin in DMSO (0 uM - 40 uM) in 7-point 1:2 dilution series (n = 2) in column 2.
(§11) 4; Compounds; 23 nL; Columns 5-48.
(§12) 5; Reagent; 1 uL; Substrate (4x) in reaction buffer, columns 2-48.
(§13) 6; Time; 20-30 min; Incubation.
(§14) 7; Reagent; 1 uL; MTase-Glo reagent (5X), columns 1-48.
(§15) 8; Time; 30 min; Incubation.
(§16) 9; Reagent; 5 uL; MTase-Glo Detection reagent, columns 1-48.
(§17) 10; Time; 30 min; Incubation, luminescence evolution.
(§18) 11; Detection; Luminescence; ViewLux uHTS Microplate Imager (PerkinElmer).
(§19) NOTES (numbers refer to Sequence numbers above)
(§20) 1, 2, 5. White Medium Binding Greiner 1536-well plates (Cat #789175-F, Greiner Bio-One, Monroe, NC); Reaction buffer: 50 mM Tris, pH 8.0, 3 mM MgCl2, 1 mM EDTA, 50 mM NaCl, 1 mM DTT, and 0.1 mg/mL BSA. Evaporation was prevented by covering assay plates with metal lids containing holes to allow gas diffusion.
(§21) 1. Six SMMTase were profiled: HNMT, GNMT, PNMT, COMT, NNMT, GAMT
(§22) 5. The corresponding substrate was used for each enzyme: HNMT - 5.3 uM Histamine; GNMT - >500 uM Glycine; PNMT - 16.2 uM Norephinephrine; COMT - 13.7 uM Norephinephrine; NNMT - 3.8 uM Nicotinamide; GAMT - 2.5 uM Guanidinoacetate.6, 8, 10. Room temperature
(§23) 6. Final reaction conditions: 10 nM COMT, 5 uM SAM, 15 uM norepinephrine, 50 mM Tris, pH 8.0, 3 mM MgCl2, 1 mM EDTA, 50 mM NaCl, 1 mM DTT, and 0.1 mg/mL BSA; refer to tables 2 and S1 for specific timing.
8. […]

[2] = molecular target: Glycine N-methyltransferase (Homo sapiens) (UniProt Q14749); conditions: purified enzyme, MTase-Glo SAH luminescence; measured here: GNMT inhibition; at 40 µM; stronger effect = lower value
Chain of Glycine N-methyltransferase (Homo sapiens) (Q14749 whole entry, looked up): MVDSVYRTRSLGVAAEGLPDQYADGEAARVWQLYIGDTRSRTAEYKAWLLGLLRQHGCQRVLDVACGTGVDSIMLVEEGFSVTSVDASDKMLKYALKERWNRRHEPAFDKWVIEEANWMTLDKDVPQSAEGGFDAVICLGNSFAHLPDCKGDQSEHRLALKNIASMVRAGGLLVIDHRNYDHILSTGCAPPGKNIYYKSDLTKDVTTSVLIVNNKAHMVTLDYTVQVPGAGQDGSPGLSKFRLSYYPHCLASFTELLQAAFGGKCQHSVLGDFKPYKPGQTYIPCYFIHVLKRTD
Text: as §1, §2, §3, §4, §5, §6, §7, §8, §9, §10, §11, §12, §13, §14, §15, §16, §17, §18, §19, §20, §21, §22, §23
8. […]

[3] = molecular target: Guanidinoacetate N-methyltransferase (Homo sapiens) (UniProt Q14353); conditions: purified enzyme, MTase-Glo SAH luminescence; measured here: GAMT inhibition; at 40 µM; stronger effect = lower value
Text: as §1, §2, §3, §4, §5, §6, §7, §8, §9, §10, §11, §12, §13, §14, §15, §16, §17, §18, §19, §20, §21, §22, §23
8. […]

[4] = molecular target: Histamine N-methyltransferase (Homo sapiens) (UniProt P50135); conditions: purified enzyme, MTase-Glo SAH luminescence; measured here: HNMT inhibition; at 40 µM; stronger effect = lower value
Chain of Histamine N-methyltransferase (Homo sapiens) (P50135 whole entry, looked up): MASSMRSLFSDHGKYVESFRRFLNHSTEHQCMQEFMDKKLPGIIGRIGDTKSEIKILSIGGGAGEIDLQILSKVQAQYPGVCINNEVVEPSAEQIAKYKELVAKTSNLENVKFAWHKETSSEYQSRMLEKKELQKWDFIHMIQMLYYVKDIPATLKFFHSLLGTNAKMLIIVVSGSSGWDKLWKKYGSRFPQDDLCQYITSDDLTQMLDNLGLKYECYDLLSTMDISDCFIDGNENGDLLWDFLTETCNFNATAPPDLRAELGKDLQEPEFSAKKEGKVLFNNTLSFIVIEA
Text: as §1, §2, §3, §4, §5, §6, §7, §8, §9, §10, §11, §12, §13, §14, §15, §16, §17, §18, §19, §20, §21, §22, §23
8. […]

[5] = molecular target: Nicotinamide N-methyltransferase (Homo sapiens) (UniProt P40261); conditions: purified enzyme, MTase-Glo SAH luminescence; measured here: NNMT inhibition; at 40 µM; stronger effect = lower value
Chain of Nicotinamide N-methyltransferase (Homo sapiens) (P40261 whole entry, looked up): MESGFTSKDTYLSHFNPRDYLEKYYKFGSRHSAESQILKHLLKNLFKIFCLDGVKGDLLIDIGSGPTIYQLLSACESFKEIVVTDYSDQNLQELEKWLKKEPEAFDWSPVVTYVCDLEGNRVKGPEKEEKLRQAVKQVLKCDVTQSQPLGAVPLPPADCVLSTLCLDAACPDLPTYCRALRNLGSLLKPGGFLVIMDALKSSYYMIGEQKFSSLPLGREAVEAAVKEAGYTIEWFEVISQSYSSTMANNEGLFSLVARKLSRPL
Text: as §1, §2, §3, §4, §5, §6, §7, §8, §9, §10, §11, §12, §13, §14, §15, §16, §17, §18, §19, §20, §21, §22, §23
8. […]

[6] = molecular target: Phenylethanolamine N-methyltransferase (Homo sapiens) (UniProt P11086); conditions: purified enzyme, MTase-Glo SAH luminescence; measured here: PNMT inhibition; at 40 µM; stronger effect = lower value
Chain of Phenylethanolamine N-methyltransferase (Homo sapiens) (P11086 whole entry, looked up): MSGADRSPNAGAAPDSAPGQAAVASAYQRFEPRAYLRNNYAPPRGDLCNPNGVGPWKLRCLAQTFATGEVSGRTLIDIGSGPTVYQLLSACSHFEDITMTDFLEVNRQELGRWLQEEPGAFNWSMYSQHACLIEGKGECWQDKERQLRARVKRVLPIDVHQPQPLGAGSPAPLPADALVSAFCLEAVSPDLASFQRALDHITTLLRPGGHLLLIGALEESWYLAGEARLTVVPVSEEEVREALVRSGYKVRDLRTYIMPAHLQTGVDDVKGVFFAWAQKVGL
Text: as §1, §2, §3, §4, §5, §6, §7, §8, §9, §10, §11, §12, §13, §14, §15, §16, §17, §18, §19, §20, §21, §22, §23
8. […]
% is set by controls: 0 for no effect and ±100 for the full control effect.

Structure (SMILES) | activity change, negative = inhibition [1] | activity change, negative = inhibition [2] | activity change, negative = inhibition [3] | activity change, negative = inhibition [4] | activity change, negative = inhibition [5] | activity change, negative = inhibition [6]
CNC(=O)c1ccccc1Nc1nc(Nc2ccc(N3CCOCC3)cc2OC)ncc1Cl | 1.38% (inactive) | -17.4% | 6.33% | -0.939% | -26.5% | -6.85%
CCc1cccc(NC(=O)Cn2c(=O)oc3cc(S(=O)(=O)N4CCC(C)CC4)ccc32)c1 | 0.729% (inactive) | -4.13% | 4.45% | -8.18% | -16.8% | -14.1%
C=Cc1ccc(Cn2nc3n(CC(C)C)c(=O)c4ccc(C(=O)NC(C)CC)cc4n3c2=O)cc1 (centres undefined) | 2.79% (inactive) | 4.48% | 0% | 10.7% | -0.533% | 5.38%
CCCn1c(=O)c2ccc(C(=O)NC(C)CC)cc2n2c(=O)n(CC(=O)Nc3ccccc3)nc12 (centres undefined) | -0.37% (inactive) | 0.266% | 3.33% | 0.842% | -0.601% | 3.03%
CCOC(=O)c1cc2n(n1)CC(C)(C(=O)NC1CCCC1)N(c1ccc(C)c(C)c1)C2=O (centres undefined) | 1.75% (inactive) | 4.07% | 4.83% | 3.71% | 1.82% | 2.03%
COc1cc2c(cc1O)NC(=O)CC2c1cn[nH]c1-c1cc(C)ccc1C (centres undefined) | -43% (active) | -48.4% | -38.7% | -60.8% | -38.3% | -13.5%
CCCN1C(=O)c2cc(C(=O)NCc3cc(Br)ccc3OC)nn2CC1(C)C(=O)NC1CCCC1 (centres undefined) | -2.6% (inactive) | -4.66% | -1.16% | -1.31% | -2.91% | -4.59%
COc1ccccc1CN1C(=O)c2cc3sccc3n2CC1(C)C(=O)NC1CCCC(C)C1C (centres undefined) | 4.18% (inactive) | 1.88% | 0% | 3.67% | -3.12% | 1.29%
COC(=O)c1ncn2c1C(=O)N(Cc1cc(OC)ccc1OC)C(C)(C(=O)NCc1ccccc1)C2 (centres undefined) | -9.56% (inactive) | -4.3% | 3.99% | -2.02% | -4.11% | -4.82%
O=C(NCc1cc2n(n1)CCCN(C1CCCCC1)C2)c1cccc(F)c1 | -1.85% (inactive) | -1.07% | -0.04% | -13% | -2.3% | 3.54%
O=C(Nc1ccccc1Cl)N1CCn2cccc2C1Cc1ccccc1 (centres undefined) | 8.91% (inactive) | -4.49% | 0% | 0.539% | -1.29% | 1%
CCOC(=O)CC1(NC(=O)N2CCn3cccc3C2Cc2ccccc2)CCCCC1 (centres undefined) | -25% (inactive) | -7.26% | -5.73% | -9.85% | -17.7% | -40.7%
COc1ccccc1CN[C@H]1[C@H](O)[C@@H](N2CCN(c3ccccc3OC)CC2)[C@@H]2OC[C@H]1O2 | 1.34% (inactive) | -1.49% | -8.26% | 2.36% | -0.669% | 2.62%
CCCN1C(=O)c2c(C(=O)NCCc3ccco3)ncn2CC1(C)C(=O)NCc1ccc(C)cc1 (centres undefined) | 7.22% (inactive) | 0.693% | 0.268% | 5.09% | 4.66% | 9%
